# Test results taken from PubChem BioAssay (NCI).
# About 79,000 compounds went through this panel and 15% of them were active in at least one assay; those are over-represented in the sample as a whole. A number with no mark means an inactive call. The source made the active and inactive calls. No stated cut-off is given here; in the data, active means growth inhibition above about 70%; inactive means the rest.
# Assay: NCI Yeast Anticancer Drug Screen. Data for the mec2-1 strain (AID 157)
# Conditions: S. cerevisiae mec2-1 strain, at 50.0 µM (retest, dose inferred, filed as 5.0), active compounds read high
# Procedure, shortened: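 Vehicle-treated cultures served as reference for growth inhibition of compound-exposed mec2-1 yeast.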
row,Compound,growth inhibition
1,OCCSCc1cc(Cl)cc(Cl)c1O,60%
2,CC(=O)Nc1ccccc1C(O)(c1ccccc1)c1ccccc1,-2%
3,Cc1cc(N=Nc2ccccc2C)c(N)cc1N,97% (active)
4,O=C(Nc1ccc(Cl)cc1)Nc1nnc(/C=C/c2ccc(Cl)c(Cl)c2)o1,-91%
5,CCCCCCCCCCCC(=O)OCCOC(=O)CCCCCCCCCCC,-12%
6,CCN(C(C)=O)c1ccc2c(c1)Cc1ccccc1-2,97% (active)
7,O=[N+]([O-])c1cccn2nc(C3OC(CO)C(O)C3O)nc12 (stereo not drawn),-2%
8,Oc1cc(CNCc2ccccc2)c(O)c(CNCc2ccccc2)c1,24%
9,N#CSC#Cc1ccc(C#CSC#N)cc1,96% (active)
10,O=C(O)/C=C/C(=O)NNc1nc2ccccc2s1,2%
11,COc1ccc2c(c1)[n+]([O-])c(-c1ccc(C)cc1)c(N)[n+]2[O-],99% (active)
12,C=CCc1cc([N+](=O)[O-])ccc1O,85% (active)
13,CC(C)C1=CC23CCC4C(C)(C(=O)O)CCCC4(C)C2CC1c1c(O)ccc(O)c13 (stereo not drawn),100% (active)
14,NC(=O)C(CCc1cccc2ccccc12)c1ccccc1 (stereo not drawn),-6%
15,CC(CO)CCC(=O)C(C)C1C(=O)CC2CC3CC(O)CCC3(C)CC21C (stereo not drawn),66%
16,Oc1c(Cl)cc(Cl)cc1/C=C1\C=Nc2ccccc21,5%
17,CCCC(C(=O)OCCN1CCCC1(C)C)C1CCCC1 (stereo not drawn),46%
18,OCCN1CCN(CCCN2c3cc(Cl)ccc3Sc3ccsc32)CC1,98% (active)
19,O=C(O)/C=C/c1ccc2c(c1)CCCC2,66%
20,CC(NNC(=S)N1CCCC1)c1ccc2ccccc2n1 (stereo not drawn),96% (active)

row,Compound,growth inhibition
1,c1cc(CCSSCCc2ccncc2)ccn1,87% (active)
2,CCOC(=O)C(N=Nc1ccc(Br)c(C)c1)C(C)=O (stereo not drawn),27%
3,N#CC(C(=O)CCCC(=O)Nc1cccc([N+](=O)[O-])c1)c1cccc2ccccc12 (stereo not drawn),3%
4,Cc1ccc(S(=O)(=O)NNC(=O)c2sc(-c3nc(C)c(C(=O)NNS(=O)(=O)c4ccc(C)cc4)s3)nc2C)cc1,99% (active)
5,Nc1nc(Cl)cc(Nc2ccc(Cl)c(Cl)c2)n1,73% (active)
6,CN(C)C=Nc1c2ccccc2nc2ccccc12,80% (active)
7,Cc1cc(N=[N+]=[N-])c2cc(C3CCCCC3)ccc2n1,98% (active)
8,CCN(CC)C(=O)CCCCC(=O)OC(C)C,-2%
9,CC12CCC(C(Br)(Br)C1=O)C2(C)C (stereo not drawn),46%
10,CCCCCCCCN(CCCCCCCC)C(=O)C(C)O (stereo not drawn),98% (active)
11,O=C1C=CC(=O)C1=Cc1ccc(Cl)c(Cl)c1,99% (active)
12,COc1ccc([N+](=O)[O-])cc1NC(=O)Nc1ccc(C(=O)OCC(C)C)cc1,53%
13,CCOC(=O)n1c2ccccc2c(=O)n1CCO,-19%
14,CC(=O)OC12CCC3C4CC=C5CC(O)CCC5(C)C4C(=O)C3C1(C)N1CC(C)CC(O)C1C2C (stereo not drawn),42%
15,Cc1cccnc1NC(=S)Nc1ccccc1Cl,99% (active)
16,CS(=O)(=O)OCCN(CCOS(C)(=O)=O)c1ccc(C=Nc2ccc(-c3cnc(-c4ccc(Cl)cc4)s3)cc2)c(Cl)c1,91% (active)
17,CC1(Cc2ccccc2)CCCC(C=O)C1=O.[Cu+2] (stereo not drawn),97% (active)
18,C[N+]1(c2ccccc2)C=C(c2ccccc2)SC1=S (stereo not drawn),68%
19,CC12CCC3c4cc(O)ccc4CCC3C1CCC2O (stereo not drawn),51%

# Same assay, conditions: S. cerevisiae mec2-1 strain, at 50.0 µM, active compounds read high
row,Compound,growth inhibition
1,OCCSCc1cc(Cl)cc(Cl)c1O,48.2%
2,CC(=O)Nc1ccccc1C(O)(c1ccccc1)c1ccccc1,35.2%
3,Cc1cc(N=Nc2ccccc2C)c(N)cc1N,99.2% (active)
4,O=C(Nc1ccc(Cl)cc1)Nc1nnc(/C=C/c2ccc(Cl)c(Cl)c2)o1,19.4%
5,CCCCCCCCCCCC(=O)OCCOC(=O)CCCCCCCCCCC,-11.3%
6,CCN(C(C)=O)c1ccc2c(c1)Cc1ccccc1-2,95.2% (active)
7,O=[N+]([O-])c1cccn2nc(C3OC(CO)C(O)C3O)nc12 (stereo not drawn),-4.8%
8,Oc1cc(CNCc2ccccc2)c(O)c(CNCc2ccccc2)c1,31.9%
9,N#CSC#Cc1ccc(C#CSC#N)cc1,84.5% (active)
10,O=C(O)/C=C/C(=O)NNc1nc2ccccc2s1,-5.25%
11,COc1ccc2c(c1)[n+]([O-])c(-c1ccc(C)cc1)c(N)[n+]2[O-],99.5% (active)
12,C=CCc1cc([N+](=O)[O-])ccc1O,92.1% (active)
13,CC(C)C1=CC23CCC4C(C)(C(=O)O)CCCC4(C)C2CC1c1c(O)ccc(O)c13 (stereo not drawn),99.3% (active)
14,NC(=O)C(CCc1cccc2ccccc12)c1ccccc1 (stereo not drawn),94.5% (active)
15,CC(CO)CCC(=O)C(C)C1C(=O)CC2CC3CC(O)CCC3(C)CC21C (stereo not drawn),81% (active)
16,Oc1c(Cl)cc(Cl)cc1/C=C1\C=Nc2ccccc21,14.9%
17,CCCC(C(=O)OCCN1CCCC1(C)C)C1CCCC1 (stereo not drawn),39%
18,OCCN1CCN(CCCN2c3cc(Cl)ccc3Sc3ccsc32)CC1,98.4% (active)
19,O=C(O)/C=C/c1ccc2c(c1)CCCC2,73% (active)
20,CC(NNC(=S)N1CCCC1)c1ccc2ccccc2n1 (stereo not drawn),98.2% (active)

row,Compound,growth inhibition
1,c1cc(CCSSCCc2ccncc2)ccn1,50.9%
2,CCOC(=O)C(N=Nc1ccc(Br)c(C)c1)C(C)=O (stereo not drawn),84.1% (active)
3,N#CC(C(=O)CCCC(=O)Nc1cccc([N+](=O)[O-])c1)c1cccc2ccccc12 (stereo not drawn),22.1%
4,Cc1ccc(S(=O)(=O)NNC(=O)c2sc(-c3nc(C)c(C(=O)NNS(=O)(=O)c4ccc(C)cc4)s3)nc2C)cc1,8%
5,Nc1nc(Cl)cc(Nc2ccc(Cl)c(Cl)c2)n1,70.3% (active)
6,CN(C)C=Nc1c2ccccc2nc2ccccc12,57.1%
7,Cc1cc(N=[N+]=[N-])c2cc(C3CCCCC3)ccc2n1,78.8% (active)
8,CCN(CC)C(=O)CCCCC(=O)OC(C)C,-1.1%
9,CC12CCC(C(Br)(Br)C1=O)C2(C)C (stereo not drawn),59.4%
10,CCCCCCCCN(CCCCCCCC)C(=O)C(C)O (stereo not drawn),89.2% (active)
11,O=C1C=CC(=O)C1=Cc1ccc(Cl)c(Cl)c1,98.9% (active)
12,COc1ccc([N+](=O)[O-])cc1NC(=O)Nc1ccc(C(=O)OCC(C)C)cc1,70.2% (active)
13,CCOC(=O)n1c2ccccc2c(=O)n1CCO,98.9% (active)
14,CC(=O)OC12CCC3C4CC=C5CC(O)CCC5(C)C4C(=O)C3C1(C)N1CC(C)CC(O)C1C2C (stereo not drawn),59.5%
15,Cc1cccnc1NC(=S)Nc1ccccc1Cl,91.3% (active)
16,CS(=O)(=O)OCCN(CCOS(C)(=O)=O)c1ccc(C=Nc2ccc(-c3cnc(-c4ccc(Cl)cc4)s3)cc2)c(Cl)c1,95% (active)
17,CC1(Cc2ccccc2)CCCC(C=O)C1=O.[Cu+2] (stereo not drawn),31.5%
18,C[N+]1(c2ccccc2)C=C(c2ccccc2)SC1=S (stereo not drawn),20.6%
19,CC12CCC3c4cc(O)ccc4CCC3C1CCC2O (stereo not drawn),26.5%
